These results are taken from PubChem BioAssay (Tox21).

Records with an inconclusive call do not appear. Entries that show only a call come without a potency. A number with no mark means an inactive call. Active and inactive are the calls of the source. The call rests on the fitted dose curve.

This assay in a line: p53 small molecule agonists, cell-based qHTS assay with human liver microsomes (AID 1963577).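 Further: p53 response element beta-lactamase reporter cells with liver microsomes plus NADPH.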 The note with it: HCT-116 p53RE-bla with human liver microsomes, ratio, 16 h; series mostly up to 66 µM. The text has this:
National Center for Advancing Translational Sciences [NCATS]
Division of Preclinical Innovation [DPI]
U.S. Environmental Protection Agency [EPA]
National Institutes of Environmental Health Sciences [NIEHS]
National Toxicology Program [NTP]
U.S. Food and Drug Administration [FDA]
p53, a tumor suppressor protein, is activated following cellular insult, including DNA damage and other cellular stresses. The activation of p53 regulates cell fate by inducing DNA repair, cell cycle arrest, apoptosis, or cellular senescence. The activation of p53, therefore, is a good indicator of DNA damage and other cellular stresses. […] The activation of the reporter gene under culture conditions can be detected by fluorescence intensity.
Tox21 Assay Protocol Summary:
The p53RE-bla cells were dispensed at 4,000cells/3ul/well in 1536-well black-clear bottom plates. After the assay plates were incubated at 37 C, 5% CO2 incubator for 5 hours, 23 nL of compounds dissolved in DMSO, positive controls or DMSO only was transferred to the assay plate. Following compound addition, 3 uL of human liver microsomes (XenoTech, Kansas City, KS) at final concentration of 0.5 mg/mL and 1uL of Beta-Nicotinamide adenine dinucleotide 2-phosphate (NADPH) at final concentration of 0.5 mg/mL were transferred to the assay plate. The plates were incubated at 37 C for 16 hours. 1 uL of LiveBLAzer detection mixture was added to each well and the plates were incubated at room temperature in the dark for 2 h.
(In general: qHTS replaces the single test concentration by a dilution series.)
As to `CO[C@@]1(NC(=O)CSC[C@@H](N)C(=O)O)C(=O)N2C(C(=O)O)=C(CSc3nnnn3C)CS[C@@H]21`, the Potency entry is “inactive”. On the same count and under the same terms, the same measure for `CC(=N\O)/C(C)=N/O`: “inactive”. Turning to `NC1CCCCC1N` (stereo not given), the Potency entry is “inactive”.

Consider `COc1c2ccoc2cc2oc(=O)ccc12`, for which the Potency entry was “inactive”.

Regarding `COc1cccc(OC)c1O`, the Potency entry was “inactive”. Same read-out and setting: the same measure for `CC(=O)[O][Al][O]C(C)=O`: “inactive”. The same measure, in the same setting: the value for `CN(C)c1ccc(Cc2ccc(N(C)C)cc2)cc1` was “inactive”.

For the compound `Cc1[nH]cnc1-c1ccc(Cl)cc1`, the Potency result is “inactive”. On the same count and under the same terms, the same measure for `Cc1cc(C)cc(N)c1`: “inactive”; for `CCCCc1ccc(Cl)cc1`: “inactive”; for `O=C(C(=O)c1ccccc1)c1ccccc1`: “inactive”. Regarding `C[C@@H]1CCC[C@H](C)N1`, the Potency entry is “inactive”. Same read-out and setting: the same measure for `OC/C=C/CO`: “inactive”; for `O=C(CCN1CCN(CCO)CC1)N1c2ccccc2Sc2ccc(C(F)(F)F)cc21`: “inactive”. On the same count and under the same terms, the same measure for `COC(=O)CCC(=O)O`: “inactive”; for `CC(C)(CCC(=O)O)C(=O)O`: “inactive”; for `CC(C)CCO`: “inactive”. Turning to `CC1=CCC(C(C)C)=CC1`, the Potency entry was “inactive”. On the same count and under the same terms, the same measure for `CCCc1ccc(O)cc1`: “inactive”; for `Cc1ccccc1OCC(O)CO` (stereo not given): “inactive”; for `CCC(=O)c1ccc(O)cc1`: “inactive”. Consider `O=C(O)[C@@H](O)[C@H](O)[C@H](O)[C@@H](O)C(=O)O`, for which the Potency result was “inactive”. For the compound `O=C(O)Cc1ccc(CCNS(=O)(=O)c2ccc(Cl)cc2)cc1`, the Potency result is “inactive”. Still for that read-out and setting: the value for `CC(C)Nc1ccccc1` was “inactive”; that for `Cc1onc(-c2ccccc2)c1C(=O)Cl` was “inactive”; that for `CC(CO)c1ccccc1` (stereo not given) was “inactive”.

On to `OCCOCCOCCOCCOCCO`, for which the Potency entry was “inactive”. For the compound `CN(C)c1ccc(/C=C/c2ccc([N+](=O)[O-])cc2)cc1`, the activation is -2.79% [at 5.99 µM]. In the case of `C1CSCCS1`, the Potency entry was “inactive”. Regarding `CN(C)C(=O)Oc1ccc[n+](C)c1`, the Potency result is “inactive”. As for `C[Si](C)O[Si](C)(C)O[Si](C)(C)O[Si](C)C`, the Potency entry was “inactive”.

Turning to `COC(=O)c1cc(Cl)c(NC(C)=O)cc1OC`, the Potency entry is “inactive”. Same read-out and setting: the value for `CCC(COC(=O)CCS)(COC(=O)CCS)COC(=O)CCS` was “inactive”; that for `CCN(Cc1cccc(S(=O)(=O)O)c1)c1ccccc1` was “inactive”. Same read-out and setting: the value for `O=C(O)C1CCC(C(=O)O)CC1` (stereo not given) was “inactive”; that for `CCCCC(CC)COCCO` (stereo not given) was “inactive”.

In the case of `CC(=O)N[C@H]1[C@H]([C@H](O)[C@H](O)CO)OC(C(=O)O)=C[C@@H]1N=C(N)N`, the Potency result is “inactive”. Same read-out and setting: the value for `C1COC1` was “inactive”; that for `OC1CCCCCCCCCCC1` was “inactive”. The same measure, in the same setting: the same measure for `O=C1CCCCCCCCCCCCCCCO1`: “inactive”.
